Test results as given in PubChem BioAssay.
Values without a mark were called inactive. No rule for the calls is given here.

Target: Pantothenate synthetase (Mycobacterium tuberculosis (strain ATCC 25618 / H37Rv)) (UniProt P9WIL5)
Assay: Coupled enzyme confirmation of inhibitors against recombinant Mtb PanC (AID 375);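 also: 0% = full reaction with vehicle and 100% = no enzyme background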
Conditions: coupled enzyme assay; at 10 µM, stronger effect = higher value

Sequence of Pantothenate synthetase (Mycobacterium tuberculosis (strain ATCC 25618 / H37Rv)) (P9WIL5 whole entry, looked up): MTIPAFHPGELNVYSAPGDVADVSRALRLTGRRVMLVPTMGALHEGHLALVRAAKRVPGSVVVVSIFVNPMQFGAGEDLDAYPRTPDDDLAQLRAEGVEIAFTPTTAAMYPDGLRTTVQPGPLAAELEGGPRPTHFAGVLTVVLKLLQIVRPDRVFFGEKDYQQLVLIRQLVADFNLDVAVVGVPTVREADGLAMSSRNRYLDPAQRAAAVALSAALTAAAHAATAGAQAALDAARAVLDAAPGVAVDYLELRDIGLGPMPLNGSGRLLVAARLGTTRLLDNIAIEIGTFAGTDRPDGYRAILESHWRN

Going from `CCOC(=O)/C=C1\CC(=O)Nc2nonc2N1` to `O=C1C/C(=C/NCc2ccccc2)C(=O)N1`, the inhibition falls from 4% to 3%.

`CCCCNC(=O)OCCNC(=O)NC` and `CCCCn1c(NCCC)nc2c1c(=O)[nH]c(=O)n2C` are the same in inhibition: 0% for the first, 0% for the second.

First: Cc1c(O)c(CN2CCCCC2)cc2c3c(c(=O)oc12)CCC3
Second: CCN(CC)C(c1ccc(C)cc1)c1nnnn1C1CCCCC1 (configuration not stated)
The inhibition of the first is higher: 2% for the first, 0% for the second.

First: CC(C)(CSc1nncn1N)NS(=O)(=O)c1ccc(Cl)cc1
Second: CC(C)NC(=O)c1ccccc1NC(=O)CCS(=O)(=O)Cc1ccccc1
The inhibition of the first is lower: 0% for the first, 2% for the second.

`CC(C)CCn1c(=O)c2ccccc2n2c(CN(C)Cc3ccccc3)nnc12` and `CCOn1c(=O)c(=O)n(OCc2ccccc2)c2ccccc21` are the same in inhibition: 0% for the first, 0% for the second.

`CCOC(=O)c1c(C)[nH]c(C)c1C(=O)COC(=O)CNC(=O)c1ccc(OCC)cc1` and `COc1ccc(CN(C)CC(=O)c2c(N)n(Cc3ccccc3)c(=O)n(C)c2=O)c(OC)c1` are the same in inhibition: 0% for the first, 0% for the second.

Going from `O=c1[nH]cnc2c1nc(SCc1ccccc1)n2C1OC(CO)C(O)C1O` (configuration not stated) to `CCOc1ccccc1NC(=O)CSc1nnc(Cc2cccn2C)n1-c1ccc(F)cc1`, the inhibition rises from 0% to 5%.

First: O=C(CCn1c(=O)sc2ccccc21)Nc1cccnc1
Second: CCOc1ccccc1NC(=O)CSc1nnc2c(CC)c(C)nc(N)n12
The inhibition of the first is higher: 6% for the first, 0% for the second.

For `CC(=O)Nc1ccc(N=Cc2nc(-c3ccc(C)cc3)oc2O)cc1`, the inhibition was 0%.
